Assay outcomes from PubChem.
Shown are actives, neighbours in structure and some others; about 9.2% of the full set was active somewhere.
Lamin A splicing – qHTS Assay for Modulators of Lamin A Splicing; HeLa LMNA splicing GFP/RFP minigene ratio, 48 h; Potency, µM (doses to about 46.1 µM), inactives show top-dose ratio change, negative = inhibition, actives largely listed as inhibitors; hit rate 0.01% among 200,000; AID 1487, 2009; active means well fitted inhibition curve with a large enough effect in the signal ratio, with a control signal flat, not every such curve was filed as active; inconclusive means small, poorly fitted or top-dose-only effect, or effect the other way, or a change in a side signal; the % refers to the signal ratio; further: on the % scale 0 is the no-effect control and ±100 the full control effect
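S3 HeLa cells stably expressing lamin A-EGFP splicing minigene plus DsRed2, 600 cells/well, 48 h compound exposure at 37C. Laser-scanning cytometry; analysed as GFP (500-530 nm)/RFP (575-640 nm) total intensity ratio; 0.5% DMSO vehicle.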
JMJD2E inh – qHTS Assay for Inhibitors of Human Jumonji Domain Containing 2E (JMJD2E); Lysine-specific demethylase 4E (Homo sapiens), B2RXH2; JMJD2E catalytic domain, FDH-coupled NADH fluorescence (FDH is formaldehyde dehydrogenase); Potency, µM (series often up to 57.1 µM), without a hit: top-dose activity change, negative = inhibition, usual class: inhibitors; hit rate 1.6% among 230,000; AID 2147, 2009;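 further: 0% = wells with enzyme and -100% = buffer wells without enzyme; nearly all actives have a fitted effect of over 50% in size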
Target sequence (B2RXH2 1-337 limits assumed): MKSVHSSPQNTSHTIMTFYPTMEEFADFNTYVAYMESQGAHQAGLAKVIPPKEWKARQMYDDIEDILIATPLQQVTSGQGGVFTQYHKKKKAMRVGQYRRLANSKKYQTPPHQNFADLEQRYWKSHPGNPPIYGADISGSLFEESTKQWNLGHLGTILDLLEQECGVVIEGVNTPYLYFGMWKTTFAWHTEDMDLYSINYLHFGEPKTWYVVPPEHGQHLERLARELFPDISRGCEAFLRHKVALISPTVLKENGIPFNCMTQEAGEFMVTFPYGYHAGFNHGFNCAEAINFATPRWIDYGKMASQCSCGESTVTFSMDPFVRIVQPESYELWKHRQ
ALDH1A1 block – qHTS Assay for Inhibitors of Aldehyde Dehydrogenase 1 (ALDH1A1). Purified ALDH1A1, NADH fluorescence, propionaldehyde substrate. Potency, µM (series often up to 75.3 µM), inactives show at the highest dose activity, negative = inhibition, hits mostly inhibitors. Aldehyde dehydrogenase 1A1 (Homo sapiens), P00352. hit rate 7.3% among 220,000;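 further: plate controls were no enzyme wells and a reference inhibitor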
HTT aggregate – qHTS Multiplex Assay to Identify Dual Action Probes in a Cell Model of Huntington: Aggregate Formation (GFP). Potency, µM (highest dose often 46.1 µM), inactives show at the highest dose activity change, negative = inhibition, hits mostly inhibitors. AID 1688, 2009. hit rate 1.1% among 220,000. PC12 HttQ103-GFP aggregates, Acumen cytometry, 40 h; active means well fitted curve in the direction sought with a large enough effect; inconclusive means small, poorly fitted or top-dose-only effect, or another doubt; inactive means no such curve, though single readings can be large; an effect the other way counts as inactive or inconclusive; further: on the % scale 0 is the no-effect control and ±100 the full control effect; nearly all actives have a fitted effect of over 60% in size
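Inducible Q103 Huntingtin exon 1–GFP PC12 line, 1500 cells/well in phenol red free DMEM with 5% equine and 5% calf serum. Tebufenozide 100 nM induced expression; compounds titrated; aggregates quantified by cytometry.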
HTT cytoprotect – qHTS Multiplex Assay to Identify Dual Action Probes in a Cell Model of Huntington: Cytoprotection (ATP) | PC12 HTT-Q103 induced, cytoprotection, ATP luminescence, 40 h | Potency, µM (doses to about 56.4 µM), for the others: cytoprotection (ATP increase), hits mostly activators | hit rate 0.14% among 230,000 | AID 1471, 2008; active means well fitted curve in the direction sought with a large enough effect; inconclusive means small, poorly fitted or top-dose-only effect, or another doubt; inactive means no such curve, though single readings can be large; an effect the other way counts as inactive or inconclusive; further: % of control where 0% means no effect; nearly all actives have a fitted effect of over 45% in size
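Quantitative HTS on tebufenozide-induced (100 nM) PC12 cells expressing HTTQ103 exon 1–GFP; compounds tested as a concentration series; survival measured via cellular ATP.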
HPGD block – qHTS Assay for Inhibitors of HPGD (15-Hydroxyprostaglandin Dehydrogenase). purified HPGD, NADH fluorescence kinetic, PGE2 substrate. hit rate 4.3% among 150,000. 15-hydroxyprostaglandin dehydrogenase [NAD(+)] (Homo sapiens), P15428. AID 894, 2007. Potency, µM, for the others: at the top dose activity change, negative = inhibition, hits mostly inhibitors; further: on the % scale 0 is the no-effect control and ±100 the full control effect
Target sequence (P15428 whole entry, looked up): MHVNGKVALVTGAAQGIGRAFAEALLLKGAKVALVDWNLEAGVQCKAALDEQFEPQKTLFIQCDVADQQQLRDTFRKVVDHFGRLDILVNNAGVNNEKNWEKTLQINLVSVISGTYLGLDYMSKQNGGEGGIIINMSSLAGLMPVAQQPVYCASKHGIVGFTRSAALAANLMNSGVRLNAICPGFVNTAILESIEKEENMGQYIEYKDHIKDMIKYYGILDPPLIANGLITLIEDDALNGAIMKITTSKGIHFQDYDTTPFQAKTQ
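NADH formation kinetics: reaction with 30 uM PGE2 and 1 mM NAD+ (final), 20 nM enzyme, Tris-HCl pH 8 with Tween 20, after 15 min compound preincubation at room temperature. Fluorescence change, last versus first of five reads.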
Starred values were filed as active, the others as inactive; ? = inconclusive; · = no result given; [ ] = remark or other dose. Unless noted, the call rests on the fitted dose curve; in most records, active means well fitted inhibition curve with a large enough effect (not every such curve was filed as active); inconclusive means small, poorly fitted or top-dose-only effect, or another doubt; inactive means no such curve, though single readings can be large or run the other way. Potency means the concentration at half of the fitted maximal effect.

SMILES | Lamin A splicing | JMJD2E inh | ALDH1A1 block | HTT aggregate | HTT cytoprotect | HPGD block
C=CCOC[C@@H]1CN2[C@H](c3ccc(Br)cc3)[C@@H](C)CC[C@H]2C(=O)O1 | · | 1% | -2% | · | -27% | 3%
COc1ccc(S(=O)(=O)N(C)c2ccc(C(=O)N3CCOCC3)cc2)cc1 | 15% | -2% | ? | -18% | 1% | 6.3µM*
COc1cccc(/C=N/n2c(-c3n[nH]c4c3CCC4)n[nH]c2=S)c1O | -6% | 32µM* | ? | -12% | -20%[10 µM] | ?
COc1ccc(N=Cc2cc3c(cc2O)OC(N)=C(C#N)C3c2ccccc2)cc1 (stereo not given) | ? | ? | -4% | 7.9µM* | 7%[1.9 µM] | -15%
O=c1ccsn1Cc1ccccc1 | 7% | 5% | ? | ? | -109% | 20µM*
COc1ccc(CC(=O)NNC(=O)CSc2ccc(C)cc2)cc1 | 10%[46 µM] | -1% | 1% | 2% | -12%[10 µM] | ·
O=C1c2ccccc2-c2n[nH]c(=O)c3ccc(N4CCCCC4)c1c23 | -30%[46 µM] | 2% | -15% | 20µM* | -133% | ·
COc1ccc2[nH]c(=O)c(CN(Cc3ccco3)Cc3nnnn3Cc3ccccc3)cc2c1 | 15% | ? | ? | ? | 1% | ?
CC(=O)N1CCCc2cc(S(=O)(=O)CCC(=O)N3CCN(c4cccc(C)c4)C(C)C3)ccc21 (stereo not given) | 4% | -21% | 18µM* | -11% | 6% | -10%
CCOc1c(Cl)cc(CNc2ccc(N3CCCC3)cc2)cc1OC | -17%[46 µM] | 8.9µM* | ? | -14% | 8%[10 µM] | ·
O=C1CC(SCc2nc3ccccc3[nH]2)C(=O)N1c1ccc(F)cc1 (stereo not given) | 26% | -26% | 28µM* | -9% | 1% | -12%
COC(=O)c1ccc(C23CC4(C2)[C@H](CN(C)[C@@H]4c2ccccc2)C3c2ccc(Cl)nc2)cc1 (stereo not given in full) | · | ? | -8% | -10%[9.22 µM] | -12% | -20%
CC(C)=CC(=O)NCCc1ccccc1 | 4% | -1% | ? | -6% | -34% | 20µM*
COc1ccc(NS(=O)(=O)c2ccc(I)cc2)cc1N1CCN(C)CC1 | · | ? | ? | · | ? | -22%
COC(=O)C(/C=N/OCc1ccc([N+](=O)[O-])cc1)NC(=O)c1cccc(Cl)c1 (stereo not given) | -5% | 0% | 1.4µM* | -17% | -3% | -3%
CCCCn1nnnc1SCC(=O)c1ccccc1F | · | 4% | -6% | 14%[9.22 µM] | 45%[10 µM] | ·
Cc1cccc(CSc2nc3[nH]ncc3c(=O)[nH]2)c1 | -17%[46 µM] | -2% | 8.9µM* | -6% | -15% | ·
Cc1cccn2c(=O)c(/C=C(\C#N)C(=O)NCc3ccco3)c(N3CCCCCC3)nc12 | · | -4% | · | -18%[9.22 µM] | 9%[10 µM] | ·
COC(=O)NC(CC(C)=O)c1ccc2c(c1)OCO2 (stereo not given) | · | · | 9%[13.5 µM] | · | -4%[10 µM] | ·
Cc1ccc(S(=O)(=O)Nc2ccc(NC(=O)c3cccnc3)cc2)cc1 | · | -10% | 14µM* | -1%[9.22 µM] | -6%[10 µM] | ·
CCOc1ccc(NC(=S)N(Cc2ccc(N(C)C)cc2)Cc2ccco2)cc1 | -23% | 2% | 8.9µM* | -21% | -82% | -14%
CC[N+]1=C(C)C(C)(C)c2cc(C)ccc21 | ? | -14% | -2% | 2.5µM* | -112% | ·
CC(=O)Nc1ccc(NC(=O)c2ccc(-n3c(C)ccc3C)cc2)cc1 | 15% | 2% | 22µM* | -18% | -19%[10 µM] | 25µM*
Nn1c(-c2ccc(O)cc2)nnc1-c1ccc(O)cc1 | · | 2% | · | -3%[9.22 µM] | 10%[10 µM] | ·
COc1ccccc1CNC(=O)c1cc(C)nn1-c1ccccc1 | · | 7% | · | 10%[9.22 µM] | 12%[10 µM] | ·
SMILES | Lamin A splicing | JMJD2E inh | ALDH1A1 block | HTT aggregate | HTT cytoprotect | HPGD block
O=Cc1ccc(N2CCCCC2)cc1 | 9%[46 µM] | ? | 1.6µM* | 8% | -32% | ·
Cc1ccc(CNC(=O)c2oc3c(c2C)-c2nn(Cc4ccc(Cl)cc4)cc2CC3)cc1 | 1%[46 µM] | · | · | · | · | ·
O=C(O)CCCC(=O)Nc1ccc(Br)cc1 | 1% | 15% | 15% | 15%[9.22 µM] | 7% | -4%
COc1cccc(/C=N/NC(=O)CNC(=O)c2cccs2)c1O | · | 8.9µM* | · | -26%[9.22 µM] | -10%[10 µM] | ·
CCOc1cccc(C(=O)NC(=S)Nc2ccc(N3CCCC3)cc2)c1 | -7% | -8% | 7.1µM* | 15% | -7%[10 µM] | -6%
CC(=O)N1CCc2cc(CNS(=O)(=O)c3cccs3)ccc21 | -17%[46 µM] | · | · | · | · | ·
Cc1nn(-c2ccc(C(=O)O)cc2)c(C)c1Oc1ccccc1O | 13% | -4% | 9% | 15%[9.22 µM] | -2% | 14µM*
O=c1[nH]c2ccc(Cl)cc2c(-c2ccccc2)c1SC(=S)N1CCCCC1 | 6% | -4% | 25µM* | ? | -9% | ?
O=C(Cc1cccs1)NCCSc1c(-c2ccc(Cl)cc2)[nH]c2ccccc12 | ? | ? | ? | 22µM* | · | ?
O=C(O)CSc1ncccc1[N+](=O)[O-] | · | · | -3%[13.5 µM] | · | -2%[10 µM] | -3%
O=C(Cn1c(=O)n(Cc2ccco2)c(=O)c2cc(Cl)ccc21)NCC1CCCO1 (stereo not given) | -8% | -7% | 25µM* | -13% | 3% | 1%
CCOC(=O)C1CCCN(C(=O)Cn2ncc3c([nH]c4ccccc43)c2=O)C1 (stereo not given) | -1%[46 µM] | · | · | · | · | ·
CCOC(=O)CSC1=NC(=O)/C(=C/c2ccc(OC)cc2)S1 | -26% | 6% | ? | -15% | -16%[10 µM] | 13µM*
COc1ccc(CCN(C)CCCOc2ccc(S(=O)(=O)c3[nH]c4ccccc4c3C(C)C)cc2)cc1OC | · | 25µM* | -15% | · | -80% | -12%
CCn1cc(S(=O)(=O)c2ccc(Cl)cc2)c(=O)c2cc(F)c(N3CCOCC3)cc21 | -6%[46 µM] | · | · | · | · | ·
[N-]=[N+]=CC(=O)C(Cc1ccccc1)N1C(=O)c2ccccc2C1=O (stereo not given) | 2% | 3% | 2.8µM* | 11%[9.22 µM] | -7%[0.074 µM] | -13%
Cc1cc(C(=O)CSc2nc3ccccc3c(=O)n2C)c(C)n1Cc1ccc2c(c1)OCO2 | ? | -3% | -12% | 1µM* | -86% | -24%
CC(=O)N1N=C(c2ccco2)CC1c1ccc(C)cc1 (stereo not given) | 6% | -3% | ? | 25% | · | -8%
Cc1ccc(C=Nc2ccc(N(C)C)cc2)o1 | 4% | 13µM* | ? | -19% | -39% | -9%
Clc1ccc(N2CCN(c3cnc4ccccc4n3)CC2)cc1 | -24% | ? | -7% | -5% | -6% | -25%
